# Measurements published in the supplement of paper PMC11732987, “Enantioselective OTUD7B fragment discovery through chemoproteomics screening and high-throughput optimisation” (Communications Chemistry, 2025).
# A number with no mark means an inactive call.
# Tests used:
# Experiment in all cases: log2 ratio of Biotin-Ahx-Ub-VS probe labelling (fragment/DMSO); higher = less target engagement (more negative = stronger competition), active = hit call of the paper (q ≤ 0.05, log2 ratio ≤ -1)
# Details in all cases: compound concentration: 200 uM; treatment time: 3 h
# OTUD6B = target: T1, OTUD6B (UniProt Q8N6M0)
# T1 sequence (whole entry): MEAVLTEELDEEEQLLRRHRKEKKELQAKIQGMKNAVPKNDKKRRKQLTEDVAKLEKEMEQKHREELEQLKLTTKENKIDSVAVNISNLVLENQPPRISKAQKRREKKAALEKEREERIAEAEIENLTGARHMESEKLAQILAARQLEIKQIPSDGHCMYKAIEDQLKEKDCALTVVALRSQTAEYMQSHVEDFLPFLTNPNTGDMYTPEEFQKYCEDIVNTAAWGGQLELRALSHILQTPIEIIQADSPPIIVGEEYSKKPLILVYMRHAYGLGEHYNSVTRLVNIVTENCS
# Summary of the method: (§1)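 Labelling with Biotin-Ahx-Ub-VS (0.5 µM final, 1 h) followed a 3 h triplicate treatment of HEK293T lysate (495 µg per sample, Tris/CHAPS/IGEPAL buffer with protease inhibitors) with fragment at 200 µM or vehicle. Labelled DUBs were NeutrAvidin-enriched, digested with LysC and trypsin, and run by diaPASEF LC-MS/MS. The values, average log2 fragment/vehicle ratios by unpaired t-test, come from global-median-normalised Spectronaut label-free quantities. Proteins with ≥2 unique peptides were used.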
# OTUD7B = target: T2, OTUD7B (UniProt Q6GQQ9)
# T2 sequence (whole entry): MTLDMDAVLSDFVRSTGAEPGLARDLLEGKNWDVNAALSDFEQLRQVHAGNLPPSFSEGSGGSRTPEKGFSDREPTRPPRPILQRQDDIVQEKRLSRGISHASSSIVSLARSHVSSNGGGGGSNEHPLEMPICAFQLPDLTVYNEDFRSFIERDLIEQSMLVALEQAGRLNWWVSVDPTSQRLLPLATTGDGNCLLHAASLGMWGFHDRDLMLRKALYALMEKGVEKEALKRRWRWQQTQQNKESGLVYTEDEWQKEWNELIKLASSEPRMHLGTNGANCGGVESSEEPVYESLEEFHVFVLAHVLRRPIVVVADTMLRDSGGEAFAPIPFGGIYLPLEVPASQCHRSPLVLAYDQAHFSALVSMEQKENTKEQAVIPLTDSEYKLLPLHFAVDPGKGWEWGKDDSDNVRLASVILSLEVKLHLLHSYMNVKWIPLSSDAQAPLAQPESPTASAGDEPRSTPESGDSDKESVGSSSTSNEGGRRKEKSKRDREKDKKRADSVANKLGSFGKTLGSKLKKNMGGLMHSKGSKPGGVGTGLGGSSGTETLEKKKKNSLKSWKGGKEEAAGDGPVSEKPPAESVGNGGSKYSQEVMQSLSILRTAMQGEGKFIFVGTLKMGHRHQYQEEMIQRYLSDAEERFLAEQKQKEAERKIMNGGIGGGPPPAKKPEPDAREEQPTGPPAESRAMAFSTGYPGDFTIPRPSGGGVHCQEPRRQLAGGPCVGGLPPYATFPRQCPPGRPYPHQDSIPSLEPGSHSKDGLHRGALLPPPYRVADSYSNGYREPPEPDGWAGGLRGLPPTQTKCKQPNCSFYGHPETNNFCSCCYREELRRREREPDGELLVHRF
# Summary of the method: as §1
# PRPF8 = PRPF8 (UniProt Q6P2Q9)
# Summary of the method: as §1
# PSMD7 = target: T3, PSMD7 (UniProt P51665)
# T3 sequence (whole entry): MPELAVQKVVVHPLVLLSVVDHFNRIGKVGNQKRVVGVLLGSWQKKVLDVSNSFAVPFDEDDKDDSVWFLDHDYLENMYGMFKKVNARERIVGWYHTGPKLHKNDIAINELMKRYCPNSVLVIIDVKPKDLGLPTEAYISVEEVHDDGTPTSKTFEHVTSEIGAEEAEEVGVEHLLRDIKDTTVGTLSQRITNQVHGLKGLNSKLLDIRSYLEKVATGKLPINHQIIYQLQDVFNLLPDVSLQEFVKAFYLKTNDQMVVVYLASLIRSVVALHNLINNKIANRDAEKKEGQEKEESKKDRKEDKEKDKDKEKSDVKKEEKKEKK
# Summary of the method: as §1
# UCHL1 = UCHL1 (UniProt P09936)
# Summary of the method: as §1
# UCHL3 = target: T4, UCHL3 (UniProt P15374)
# T4 sequence (whole entry): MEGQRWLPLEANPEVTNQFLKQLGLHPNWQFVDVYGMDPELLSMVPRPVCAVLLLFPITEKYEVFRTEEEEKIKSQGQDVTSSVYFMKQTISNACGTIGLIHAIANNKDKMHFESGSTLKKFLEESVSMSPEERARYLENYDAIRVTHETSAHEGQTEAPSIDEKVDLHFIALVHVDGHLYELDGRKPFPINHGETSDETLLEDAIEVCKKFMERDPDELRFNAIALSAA
# Summary of the method: as §1
# UCHL5 = target: T5, UCHL5 (UniProt Q9Y5K5)
# T5 sequence (whole entry): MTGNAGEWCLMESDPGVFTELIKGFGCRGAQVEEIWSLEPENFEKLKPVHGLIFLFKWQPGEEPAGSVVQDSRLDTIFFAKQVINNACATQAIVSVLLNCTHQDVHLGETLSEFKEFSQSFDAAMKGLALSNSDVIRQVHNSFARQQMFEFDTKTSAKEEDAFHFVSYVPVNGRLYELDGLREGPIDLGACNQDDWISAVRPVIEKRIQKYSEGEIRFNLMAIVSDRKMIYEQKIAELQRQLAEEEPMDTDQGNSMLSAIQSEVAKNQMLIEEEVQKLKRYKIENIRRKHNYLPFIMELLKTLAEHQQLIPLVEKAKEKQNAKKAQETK
# Summary of the method: as §1
# USP10 = USP10 (UniProt Q14694)
# Summary of the method: as §1
# USP15 = target: T6, USP15 (UniProt Q9Y4E8)
# T6 sequence (whole entry): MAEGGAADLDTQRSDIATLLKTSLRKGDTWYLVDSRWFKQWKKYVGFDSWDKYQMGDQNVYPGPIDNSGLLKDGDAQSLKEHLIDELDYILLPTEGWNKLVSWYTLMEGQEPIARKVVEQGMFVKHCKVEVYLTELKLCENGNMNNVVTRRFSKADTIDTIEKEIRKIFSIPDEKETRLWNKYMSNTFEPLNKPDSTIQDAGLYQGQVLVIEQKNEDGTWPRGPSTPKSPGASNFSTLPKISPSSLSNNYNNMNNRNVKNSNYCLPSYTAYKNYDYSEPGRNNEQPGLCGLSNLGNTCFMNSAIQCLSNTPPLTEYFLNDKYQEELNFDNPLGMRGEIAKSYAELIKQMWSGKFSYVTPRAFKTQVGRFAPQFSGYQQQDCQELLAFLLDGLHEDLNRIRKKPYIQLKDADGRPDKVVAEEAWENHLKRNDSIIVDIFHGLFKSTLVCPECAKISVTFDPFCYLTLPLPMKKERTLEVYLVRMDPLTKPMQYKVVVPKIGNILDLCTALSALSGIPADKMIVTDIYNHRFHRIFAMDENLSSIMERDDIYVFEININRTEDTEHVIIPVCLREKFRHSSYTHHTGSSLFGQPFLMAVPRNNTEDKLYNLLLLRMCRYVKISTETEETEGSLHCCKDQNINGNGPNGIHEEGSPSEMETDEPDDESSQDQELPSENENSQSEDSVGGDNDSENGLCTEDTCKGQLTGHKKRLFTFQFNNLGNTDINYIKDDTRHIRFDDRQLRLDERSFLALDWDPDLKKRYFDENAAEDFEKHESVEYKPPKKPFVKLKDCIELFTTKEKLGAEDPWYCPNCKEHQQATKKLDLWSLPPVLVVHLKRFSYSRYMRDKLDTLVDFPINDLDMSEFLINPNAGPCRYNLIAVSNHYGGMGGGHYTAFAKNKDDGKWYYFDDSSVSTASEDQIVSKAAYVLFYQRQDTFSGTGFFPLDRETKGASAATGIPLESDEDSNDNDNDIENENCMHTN
# Summary of the method: as §1
# USP16 = USP16 (UniProt Q9Y5T5)
# Summary of the method: as §1
# Sequence of UCHL1 (P09936 whole entry, looked up): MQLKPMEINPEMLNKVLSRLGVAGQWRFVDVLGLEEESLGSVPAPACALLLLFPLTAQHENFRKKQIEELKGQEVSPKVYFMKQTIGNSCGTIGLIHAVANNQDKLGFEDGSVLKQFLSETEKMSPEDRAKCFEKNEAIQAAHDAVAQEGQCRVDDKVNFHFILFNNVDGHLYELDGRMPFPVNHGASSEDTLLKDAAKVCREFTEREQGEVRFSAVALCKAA
# Sequence of USP10 (Q14694 whole entry): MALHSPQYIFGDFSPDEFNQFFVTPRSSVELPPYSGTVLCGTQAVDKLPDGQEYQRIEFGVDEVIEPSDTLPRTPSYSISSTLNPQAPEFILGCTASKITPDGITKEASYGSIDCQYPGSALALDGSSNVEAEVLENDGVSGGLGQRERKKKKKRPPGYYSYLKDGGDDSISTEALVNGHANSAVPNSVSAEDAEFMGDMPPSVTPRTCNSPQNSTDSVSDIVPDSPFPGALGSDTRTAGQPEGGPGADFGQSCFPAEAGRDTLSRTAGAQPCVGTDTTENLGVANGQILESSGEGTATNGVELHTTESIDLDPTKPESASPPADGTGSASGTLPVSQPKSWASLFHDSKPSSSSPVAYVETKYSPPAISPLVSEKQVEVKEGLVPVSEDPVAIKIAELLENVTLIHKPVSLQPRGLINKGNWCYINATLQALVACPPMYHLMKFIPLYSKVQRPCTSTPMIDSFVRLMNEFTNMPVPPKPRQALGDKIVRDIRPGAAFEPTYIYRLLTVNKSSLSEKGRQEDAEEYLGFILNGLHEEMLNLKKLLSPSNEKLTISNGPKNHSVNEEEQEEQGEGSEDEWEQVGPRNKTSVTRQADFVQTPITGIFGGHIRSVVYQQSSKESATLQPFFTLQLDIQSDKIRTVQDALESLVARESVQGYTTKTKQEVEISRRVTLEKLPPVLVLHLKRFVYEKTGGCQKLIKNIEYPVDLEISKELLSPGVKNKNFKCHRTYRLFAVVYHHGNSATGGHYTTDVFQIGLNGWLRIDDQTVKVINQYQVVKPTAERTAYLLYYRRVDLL
# Sequence of USP16 (Q9Y5T5 whole entry, looked up): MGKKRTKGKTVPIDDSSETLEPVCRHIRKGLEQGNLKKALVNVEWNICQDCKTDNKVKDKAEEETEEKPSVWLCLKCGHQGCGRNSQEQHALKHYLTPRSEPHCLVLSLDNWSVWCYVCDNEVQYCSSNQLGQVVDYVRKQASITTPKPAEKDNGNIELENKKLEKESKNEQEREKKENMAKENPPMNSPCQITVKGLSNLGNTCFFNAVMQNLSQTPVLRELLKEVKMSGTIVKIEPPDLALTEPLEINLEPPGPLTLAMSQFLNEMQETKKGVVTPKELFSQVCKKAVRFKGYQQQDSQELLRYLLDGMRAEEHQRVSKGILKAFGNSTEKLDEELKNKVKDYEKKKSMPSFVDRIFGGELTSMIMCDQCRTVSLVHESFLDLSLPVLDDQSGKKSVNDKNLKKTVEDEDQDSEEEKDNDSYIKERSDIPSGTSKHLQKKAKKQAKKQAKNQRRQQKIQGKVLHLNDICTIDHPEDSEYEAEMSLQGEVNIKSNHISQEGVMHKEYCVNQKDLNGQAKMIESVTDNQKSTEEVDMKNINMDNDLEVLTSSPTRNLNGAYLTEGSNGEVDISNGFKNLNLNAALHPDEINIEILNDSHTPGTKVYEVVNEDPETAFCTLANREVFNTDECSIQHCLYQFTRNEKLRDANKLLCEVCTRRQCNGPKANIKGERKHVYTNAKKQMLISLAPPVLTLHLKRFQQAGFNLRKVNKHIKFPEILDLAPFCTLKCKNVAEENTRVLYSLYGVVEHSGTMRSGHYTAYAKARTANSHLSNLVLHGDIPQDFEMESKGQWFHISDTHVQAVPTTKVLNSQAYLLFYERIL
compound,measurement,setting,value
Cc1cccc(NC(=O)[C@@H]2CCCN2C(=O)CCl)n1,log2 ratio of Biotin-Ahx-Ub-VS probe labelling,OTUD6B,-0.319
same,log2 ratio of Biotin-Ahx-Ub-VS probe labelling,OTUD7B,-0.29
same,log2 ratio of Biotin-Ahx-Ub-VS probe labelling,PRPF8,-0.0295
same,log2 ratio of Biotin-Ahx-Ub-VS probe labelling,PSMD7,-0.254
same,log2 ratio of Biotin-Ahx-Ub-VS probe labelling,UCHL1,-1.67 (active)
same,log2 ratio of Biotin-Ahx-Ub-VS probe labelling,UCHL3,-0.737
same,log2 ratio of Biotin-Ahx-Ub-VS probe labelling,UCHL5,-0.436
same,log2 ratio of Biotin-Ahx-Ub-VS probe labelling,USP10,-0.09
same,log2 ratio of Biotin-Ahx-Ub-VS probe labelling,USP15,-0.215
same,log2 ratio of Biotin-Ahx-Ub-VS probe labelling,USP16,-0.0941
